A short description of experiment [1]: BSK_LPS_PGE2: BioMAP Diversity Plus: LPS Assay for Prostaglandin E2 (PGE2) Biomarker Activity (AID 2283082).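 For AC50: secreted prostaglandin E2 measured by ELISA in LPS-stimulated co-culture.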 To be noted: primary human HUVEC with PBMC; actives raise or lower the signal. In short, it runs like this:
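Compounds were added to the LPS co-culture of endothelium and PBMC, and PGE2 was measured by ELISA after 24 h. Responses in either direction were fitted with DMSO as baseline.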

Read-out in experiment [2]: Macrophage colony-stimulating factor (MCSF), CSF1 (gene 1435)
The experiment can be described thus: BSK_LPS_MCSF: BioMAP Diversity Plus: LPS Assay for Macrophage colony-stimulating factor (MCSF) Biomarker Activity (AID 2283083). Particulars: primary human HUVEC with PBMC; actives raise or lower the signal. In short, it runs like this: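 Bidirectional fitting against DMSO was applied to M-CSF levels read by ELISA at 24 h post-dose. The system pairs human umbilical vein endothelium with peripheral blood mononuclear cells; parallel SRB staining tracked cytotoxicity.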

Read-out in experiment [3]: Tissue Factor, F3 (gene 2152)
The experiment can be described thus: BSK_LPS_TissueFactor: BioMAP Diversity Plus: LPS Assay for Tissue Factor Biomarker Activity (AID 2283084). Particulars: primary human HUVEC with PBMC; actives raise or lower the signal. In short, it runs like this: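 Compound was added to an endothelial cell/PBMC co-culture, and after 24 h tissue factor (CD142) was read by ELISA. Gain or loss of signal was fitted against a DMSO baseline, and parallel SRB staining (560 nm) tracked overt cytotoxicity.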

Read-out in experiment [4]: Vascular cell adhesion molecule 1 (VCAM1), VCAM1 (gene 7412)
The experiment can be described thus: BSK_LPS_VCAM1: BioMAP Diversity Plus: LPS Assay for Vascular cell adhesion molecule 1 (VCAM1) Biomarker Activity (AID 2283086). Particulars: primary human HUVEC with PBMC; actives raise or lower the signal. In short, it runs like this:
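Cells are dosed in an LPS-stimulated endothelial/mononuclear co-culture and, after 24 h, VCAM-1 is quantified by ELISA. Activity in either direction is fitted relative to the DMSO negative control.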

Read-out in experiment [5]: CD38, CD38 (gene 952)
The experiment can be described thus: BSK_SAg_CD38: BioMAP Diversity Plus: SAg Assay for CD38 Biomarker Activity (AID 2283087). To be noted: primary human HUVEC with PBMC; actives raise or lower the signal. In outline: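 CD38 quantified by ELISA (fluorescence) in a superantigen-activated endothelial cell–PBMC co-culture at 24 h post-dose. Activity fitted in both directions relative to DMSO; parallel SRB and Alamar Blue cytotoxicity read-outs.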

Read-out in experiment [6]: CD40, CD40 (gene 958)
In words: BSK_SAg_CD40: BioMAP Diversity Plus: SAg Assay for CD40 Biomarker Activity (AID 2283088). Particulars: primary human HUVEC with PBMC; actives raise or lower the signal. In short, it runs like this: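 CD40 is measured by fluorescence ELISA in an endothelial/PBMC primary human co-culture at 24 h post-dose. Fitting is bidirectional, DMSO baseline. Parallel SRB staining (560 nm) flags cytotoxicity.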

Read-out in experiment [7]: CD69, CD69 (gene 969)
The experiment can be described thus: BSK_SAg_CD69: BioMAP Diversity Plus: SAg Assay for CD69 Biomarker Activity (AID 2283089).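 For AC50: cell surface CD69 protein quantified by ELISA with fluorescence detection.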 Particulars: primary human HUVEC with PBMC; actives raise or lower the signal. In outline: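 Primary human vascular co-culture (umbilical vein endothelium with peripheral blood mononuclear cells) exposed to test chemical for 24 h. CD69 levels quantified by fluorescence ELISA; DMSO served as negative control for bidirectional fitting.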

Read-out in experiment [8]: Monocyte Chemoattractant Protein-1 (MCP1), CCL2 (gene 6347)
In words: BSK_SAg_MCP1: BioMAP Diversity Plus: SAg Assay for Monocyte Chemoattractant Protein-1 (MCP1) Biomarker Activity (AID 2283090). Particulars: primary human HUVEC with PBMC; actives raise or lower the signal. In short, it runs like this:
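Values derive from bidirectional fitting of ELISA-measured MCP1 against DMSO controls. Readings were taken 24 h after dosing human vascular endothelial cells co-cultured with peripheral blood mononuclear cells under superantigen stimulation.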

Read-out in experiment [9]: E-selectin (Homo sapiens) (UniProt P16581)
In words: BSK_SAg_Eselectin: BioMAP Diversity Plus: SAg Assay for Eselectin Biomarker Activity (AID 2283091). To be noted: primary human HUVEC with PBMC; actives raise or lower the signal. In short, it runs like this:
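Cell-surface E-selectin is read by ELISA at 24 h in the SAg co-culture of HUVEC and PBMC. Curves are fitted in both directions relative to DMSO. Parallel SRB total-protein staining tracks overt toxicity.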

Read-out in experiment [10]: Monokine induced gamma interferon (MIG), CXCL9 (gene 4283)
The experiment can be described thus: BSK_SAg_MIG: BioMAP Diversity Plus: SAg Assay for Monokine induced gamma interferon (MIG) Biomarker Activity (AID 2283092). Particulars: primary human HUVEC with PBMC; actives raise or lower the signal. In outline: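 Endothelial cells and PBMC were co-cultured, exposed to test chemicals, and sampled 24 h later. MIG was measured by ELISA, and responses were fitted in both directions relative to DMSO.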

The nature of experiment [11]: BSK_SAg_PBMCCytotoxicity: PBMC Cytotoxicity Assessment in the BioMAP Diversity Plus: SAg Assay (AID 2283093).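 For AC50: PBMC superantigen activated with SEB plus TSST-1 one hour after compound addition.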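 Note: PBMC viability measured as Alamar Blue reduction fluorescence at 546/580 nm; fitted both ways against DMSO so a hit may be loss or gain of signal.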 Particulars: primary human HUVEC with PBMC. In outline:
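Alamar Blue reduction (6 h, ex/em 546/580 nm) read after 90 h culture of PBMC pre-dosed 1 h then stimulated with SEB plus TSST-1, 20 ng/mL each. Gain or loss of signal fitted relative to DMSO.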

Read-out in experiment [12]: Interleukin-8 (IL8), CXCL8 (gene 3576)
The experiment can be described thus: BSK_SAg_IL8: BioMAP Diversity Plus: SAg Assay for Interleukin-8 (IL8) Biomarker Activity (AID 2283094). Particulars: primary human HUVEC with PBMC; actives raise or lower the signal. In short, it runs like this:
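Chemicals were dosed onto a human endothelial–PBMC co-culture, and IL-8 was quantified by ELISA after 24 h. Both increases and decreases were fitted relative to DMSO.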

The nature of experiment [13]: BSK_SAg_Proliferation: Cell Proliferation Assessment in the BioMAP Diversity Plus: SAg Assay (AID 2283095).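 Note: relative cell number as total protein by SRB absorbance in sub-confluent culture.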 To be noted: primary human HUVEC with PBMC. In outline: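 Absorbance of sulforhodamine B at 560 nm reports total protein in a human vascular endothelial/PBMC co-culture after 96 h chemical exposure. Gain or loss of signal is fitted in both directions against DMSO.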

A short description of experiment [14]: BSK_SAg_SRB: Viability Assessment in the BioMAP Diversity Plus: SAg Assay (AID 2283096).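 Note: cells read one day after compound addition; hits may be either gain or loss of signal compared with DMSO.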 Particulars: primary human HUVEC with PBMC. In outline:
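SRB absorbance at 560 nm served as the viability read-out. Cells (HUVEC plus peripheral blood mononuclear cells) were TCA-fixed and stained 24 h post-dosing; activity fitted in both directions against DMSO controls.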

Experiment [15] concerns the target human CYP2A6, CYP2A6 (gene 1548) (UniProt P11509). In words: NVS_ADME_hCYP2A6: NovaScreen (NVS) CYP450-related Enzyme Activity (ADME) Assay for human CYP2A6 (AID 2283099; active = hit-call score of the fitted dose curve at least 0.9, where 1 is the maximum). In short, it runs like this: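 Compounds screened at 10 uM (duplicate) and, if active, titrated to a 20 uM top concentration against insect-cell-expressed CYP2A6. Loss of fluorescent product signal after 0.5 h, relative to acetonitrile baseline, indicates inhibition.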

Experiment [16] has as its target human CYP2D6, CYP2D6 (gene 1565) (UniProt P10635). In words: NVS_ADME_hCYP2D6: NovaScreen (NVS) CYP450-related Enzyme Activity (ADME) Assay for human CYP2D6 (AID 2283107; active = hit-call score of the fitted dose curve at least 0.9, where 1 is the maximum). In short, it runs like this: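 Fluorescence readout of recombinant CYP2D6 (insect-cell derived) activity after 1 h incubation with test chemical. Acetonitrile served as baseline, loss-of-signal direction. Single-concentration duplicate screening at 10 uM preceded concentration-response retesting.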

Experiment [17] concerns the target human CYP1A1, CYP1A1 (gene 1543) (UniProt P04798). In words: NVS_ADME_hCYP1A1: NovaScreen (NVS) CYP450-related Enzyme Activity (ADME) Assay for human CYP1A1 (AID 2283100; active = hit-call score of the fitted dose curve at least 0.9, where 1 is the maximum). In short, it runs like this: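 Chemicals were first tested in duplicate at 10 uM, and those passing a 30% inhibition threshold were rerun as concentration series topping at 20 uM. Fluorescence read-out of recombinant enzyme turnover after 1 h, relative to acetonitrile.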

Experiment [18] addresses human CYP2B6, CYP2B6 (gene 1555) (UniProt P20813). In words: NVS_ADME_hCYP2B6: NovaScreen (NVS) CYP450-related Enzyme Activity (ADME) Assay for human CYP2B6 (AID 2283101; active = hit-call score of the fitted dose curve at least 0.9, where 1 is the maximum). In outline: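 Cell-free recombinant enzyme assay with a fluorogenic substrate; fluorescence intensity read 1 hour after dosing. Loss of signal relative to acetonitrile negative control indicates inhibition. Primary screen run in duplicate at 10 uM, actives then tested in concentration series.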

This is an account of results in PubChem BioAssay (EPA / NIEHS).

Usually AC50 stands for the concentration giving half of the maximal activity seen.

The structures appear in SMILES notation. Results filed as inconclusive are left out. Calls of active or inactive are those of the source. Rule for the calls, unless noted: active = hit-call score of the fitted dose curve at least 0.9, where 1 is the maximum; inactive = score below 0.9.

Sequence of E-selectin (Homo sapiens) (P16581 whole entry, looked up): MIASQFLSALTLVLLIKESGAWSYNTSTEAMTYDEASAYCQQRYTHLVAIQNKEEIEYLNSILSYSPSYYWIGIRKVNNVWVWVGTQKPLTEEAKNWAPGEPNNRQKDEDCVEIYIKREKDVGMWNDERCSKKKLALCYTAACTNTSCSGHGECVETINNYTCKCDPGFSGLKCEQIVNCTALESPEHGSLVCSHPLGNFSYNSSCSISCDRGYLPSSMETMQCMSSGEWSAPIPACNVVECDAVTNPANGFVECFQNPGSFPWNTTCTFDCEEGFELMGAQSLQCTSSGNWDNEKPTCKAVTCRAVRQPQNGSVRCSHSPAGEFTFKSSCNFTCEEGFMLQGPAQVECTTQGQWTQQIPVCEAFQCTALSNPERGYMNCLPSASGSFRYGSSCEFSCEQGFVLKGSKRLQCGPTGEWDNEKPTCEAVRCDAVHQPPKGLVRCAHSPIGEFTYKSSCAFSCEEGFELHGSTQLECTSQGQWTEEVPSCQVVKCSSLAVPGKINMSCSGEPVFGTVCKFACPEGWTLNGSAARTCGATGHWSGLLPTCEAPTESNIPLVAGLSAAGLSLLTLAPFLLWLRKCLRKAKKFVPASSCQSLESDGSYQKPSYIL
Sequence of human CYP2A6, CYP2A6 (gene 1548) (P11509 whole entry, looked up): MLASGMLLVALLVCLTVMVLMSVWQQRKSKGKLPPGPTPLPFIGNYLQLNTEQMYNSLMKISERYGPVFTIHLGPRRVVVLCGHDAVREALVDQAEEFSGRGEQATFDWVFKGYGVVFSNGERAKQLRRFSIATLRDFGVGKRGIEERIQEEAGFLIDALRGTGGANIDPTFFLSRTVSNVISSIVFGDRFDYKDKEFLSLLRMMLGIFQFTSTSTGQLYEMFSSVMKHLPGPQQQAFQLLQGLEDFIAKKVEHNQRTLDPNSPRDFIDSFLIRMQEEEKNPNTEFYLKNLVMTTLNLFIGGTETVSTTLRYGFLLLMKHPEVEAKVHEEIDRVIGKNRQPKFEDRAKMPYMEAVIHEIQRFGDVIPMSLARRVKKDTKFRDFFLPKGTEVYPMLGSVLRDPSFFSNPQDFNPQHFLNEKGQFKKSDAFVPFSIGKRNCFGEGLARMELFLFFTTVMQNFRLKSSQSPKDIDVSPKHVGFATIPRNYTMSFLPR
Sequence of human CYP2D6, CYP2D6 (gene 1565) (P10635 whole entry, looked up): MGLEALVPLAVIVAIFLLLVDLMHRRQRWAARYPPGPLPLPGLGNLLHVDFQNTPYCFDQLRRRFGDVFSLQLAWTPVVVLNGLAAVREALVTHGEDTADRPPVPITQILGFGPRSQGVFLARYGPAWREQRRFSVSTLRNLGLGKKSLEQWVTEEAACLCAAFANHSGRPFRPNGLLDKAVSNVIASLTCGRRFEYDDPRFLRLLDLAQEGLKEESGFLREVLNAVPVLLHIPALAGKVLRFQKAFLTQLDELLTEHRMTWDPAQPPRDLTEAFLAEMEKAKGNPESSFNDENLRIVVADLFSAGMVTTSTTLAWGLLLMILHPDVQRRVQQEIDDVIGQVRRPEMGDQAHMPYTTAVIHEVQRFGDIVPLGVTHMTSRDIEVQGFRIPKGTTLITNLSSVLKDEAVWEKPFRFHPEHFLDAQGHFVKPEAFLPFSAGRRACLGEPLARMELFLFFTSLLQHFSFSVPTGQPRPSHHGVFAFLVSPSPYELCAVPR
Sequence of human CYP2B6, CYP2B6 (gene 1555) (P20813 whole entry, looked up): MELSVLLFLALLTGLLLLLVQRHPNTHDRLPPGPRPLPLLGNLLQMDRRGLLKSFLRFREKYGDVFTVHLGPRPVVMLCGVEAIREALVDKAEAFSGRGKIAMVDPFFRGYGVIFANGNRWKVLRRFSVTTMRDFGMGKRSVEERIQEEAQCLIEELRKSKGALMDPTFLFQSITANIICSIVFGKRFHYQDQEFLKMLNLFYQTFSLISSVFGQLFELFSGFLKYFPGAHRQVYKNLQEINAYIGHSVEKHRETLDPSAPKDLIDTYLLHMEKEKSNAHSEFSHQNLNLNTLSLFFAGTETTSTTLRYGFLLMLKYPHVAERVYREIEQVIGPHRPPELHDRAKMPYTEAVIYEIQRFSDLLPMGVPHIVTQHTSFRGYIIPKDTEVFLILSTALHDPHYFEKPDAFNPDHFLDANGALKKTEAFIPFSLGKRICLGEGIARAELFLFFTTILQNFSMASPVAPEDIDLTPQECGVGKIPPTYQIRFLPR
Sequence of human CYP1A1, CYP1A1 (gene 1543) (P04798 whole entry, looked up): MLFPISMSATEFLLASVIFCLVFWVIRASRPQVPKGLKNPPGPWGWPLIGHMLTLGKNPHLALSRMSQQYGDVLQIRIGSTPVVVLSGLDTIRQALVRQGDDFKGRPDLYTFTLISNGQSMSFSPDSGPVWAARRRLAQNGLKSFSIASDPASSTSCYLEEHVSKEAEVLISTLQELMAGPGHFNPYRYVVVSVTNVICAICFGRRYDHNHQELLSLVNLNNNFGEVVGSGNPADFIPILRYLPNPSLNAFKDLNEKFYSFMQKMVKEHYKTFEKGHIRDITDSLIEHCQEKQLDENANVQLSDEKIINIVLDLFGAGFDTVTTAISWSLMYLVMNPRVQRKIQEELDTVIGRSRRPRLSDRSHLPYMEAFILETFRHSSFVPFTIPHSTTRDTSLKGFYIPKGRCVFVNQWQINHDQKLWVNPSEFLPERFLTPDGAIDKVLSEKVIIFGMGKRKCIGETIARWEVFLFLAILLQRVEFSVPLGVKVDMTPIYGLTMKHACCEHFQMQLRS

In the case of `O=C(N[C@H](c1ccccc1)[C@@H]1CN2CCC1CC2)c1c(Cl)ccc(C(F)(F)F)c1Cl`, the AC50 in [1] was 4.3 µM (active); in experiment [4], 17.7 µM (active); in [5] it was 29.7 µM (active); in experiment [7], 29.7 µM (active); in experiment [11] it was 14.7 µM (active); in experiment [12], 20.2 µM (active). Further, the AC50 was 29.7 µM (active) in experiment [13] and 3.5 µM (active) in experiment [16]. Moreover, the result in experiment [2], in experiment [3], in experiment [6], in experiment [8], in experiment [9] and in experiment [10] was inactive. Moreover, the result in experiment [14] and in [15] was inactive.

Consider `N#CC(Br)Br`, for which the result in [1], in experiment [2], in [3], in [4], in [5] and in experiment [6] was inactive. The outcome in [7], in experiment [8], in experiment [9], in experiment [10], in experiment [11] and in experiment [12] was inactive. The outcome in [13] and in experiment [14] was inactive.

As for `[Cl-].[Cl-].[Hg+2]`, the outcome in [1], in [8], in experiment [10], in experiment [12] and in experiment [14] was inactive. The AC50 was 31.7 µM (active) in experiment [2]; 32.9 µM (active) in [3]; 28.2 µM (active) in experiment [4]; 36.6 µM (active) in experiment [5]; 32 µM (active) in experiment [6]; 36.8 µM (active) in experiment [7]. Further, the AC50 is 20 µM (active) in experiment [9]; 31 µM (active) in experiment [11]; 22.7 µM (active) in [13]; 14.8 µM (active) in [15]; 14.3 µM (active) in [17]; 9.16 µM (active) in [18]. Moreover, the half-maximal activity concentration (AC50) in [16] is 3.44 µM (active).

Regarding `CC(C)COC(=O)c1ccccc1C(=O)OCC(C)C`, the AC50 in experiment [1] was 9.78 µM (active); in experiment [4] it was 20 µM (active); in [7], 20 µM (active); in [9], 20 µM (active); in [11], 37 µM (active); in [13], 30.3 µM (active). Besides, the result in [2], in [3], in experiment [5], in [6], in experiment [8] and in experiment [10] was inactive. The result in experiment [12] and in experiment [14] was inactive.
